Results: PubChem BioAssay (EPA / NIEHS)
Records with an inconclusive call do not appear. The source made the active and inactive calls. Rule for the calls: active = hit-call score of the fitted dose curve at least 0.9, where 1 is the maximum; inconclusive = response in the unintended direction; inactive = score below 0.9.

Read-out: alkyl and aryl transferase (GSTA2), GSTA2 (gene 2939)
Experiment: CLD_GSTA2_48hr: CellzDirect (CLD) Gene Expression Assay for alkyl and aryl transferase (GSTA2) at 48 hours (AID 2283708);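 note: active means mRNA induction above DMSO vehicle baseline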
Description: CLD_48hr is a cell-based, multiplexed-readout assay that uses hepatocyte, a human liver primary cell, with measurements taken at 48 hours after chemical dosing in a 96-well plate.CLD_GSTA2_48hr is one of 16 assay component(s) measured or calculated from the CLD_48hr assay. It is designed to make measurements of mRNA induction, a form of inducible reporter, as detected with chemiluminescence signals by Quantitative Nuclease Protection Assay (qNPA) technology.Data from the assay component CLD_GSTA2_48hr was analyzed at the endpoint, CLD_GSTA2_48hr, in the positive analysis fitting direction relative to DMSO as the negative control and baseline of activity. Using a type of inducible reporter, gain-of-signal activity can be used to understand changes in the reporter gene as they relate to the gene GSTA2. Furthermore, this assay endpoint can be referred to as a primary readout. To generalize the intended target to other relatable targets, this assay endpoint is annotated to the transferase intended target family, where subfamily is alkyl and aryl transferase.
Human hepatocyte cultures were treated daily for two consecutive days with fresh dosing solutions containing appropriate concentrations of the 320 ToxCast chemicals (chemical identities were blinded to CellzDirect and other ToxCast collaborators), vehicle control (0.2% DMSO), and positive control inducers as summarized in Table 1. […] These replicate data, coupled with internal replicates designed within the blinded ToxCast chemical library, provided additional data to evaluate interindividual differences between hepatocyte preparations and their potential impact on chemical profiles.Cell morphology and integrity were evaluated using phase-contrast microscopy as an indicator of hepatocyte cell health (Tyson & Green, 1987). Cultures for each treatment group (i.e., media, vehicle [0.2% DMSO], positive control inducers [multiple concentrations], and the ToxCast chemicals [multiple concentrations]) were observed and cell morphology was assessed relative to vehicle control cultures at each harvest time point (0, 6, 24, or 48 h). […] Images were evaluated at the conclusion of the study to assess changes in cell integrity and account for the effects of chemical exposure on uncharacteristic changes in concentration-dependent gene expression profiles. The results from these determinations of apparent cytotoxicity were annotated (yes/no) alongside the corresponding qNPA data for reference.At the conclusion of each treatment period, hepatocyte cultures (96-well) were washed with 1 volume of HBSS, lysed by addition of 25 ul ArrayPlate lysis buffer (HTG, Tucson, AZ), and 70 ul/well of Denaturation Oil, denatured by incubation at 95C for 10 min, and frozen at approximately -70C until analysis by nuclease protection assay (qNPA) (Roberts et al., 2007). For qNPA analysis, cell lysates were thawed at 50C for approximately 30 min, qNPA probes were added, and samples were incubated at 95C for 10 min to begin the detection process by denaturing the target RNA, dissociating the duplexes and secondary structure hybridization. At the conclusion of the hybridization period, S1 nuclease reagent was added to each sample to digest all nonprotected nucleotides at 50C for 60-90 min. At the conclusion of the S1 nuclease digestions, all reactions were stopped by transfer of all the samples to fresh plates containing stop solution and incubated at 95C for 15 min to deactivate the enzyme, dissociate the mRNA/ DNA probe heterodimers, and hydrolyze the resulting single stranded mRNA, leaving a stoichiometric amount of single-stranded DNA nuclease protection probe, unmodified in sequence, as the only intact oligonucleotide left in the sample. Neutralization solution was subsequently applied to cooled (room temperature) plates, and samples were transferred to ArrayPlates for overnight incubations at 50Cto allow probes to be captured onto programmed locations on the ArrayPlates. […]

| Compound | outcome | AC50 |
| --- | --- | --- |
| C#CCC1=C(C)C(OC(=O)C2C(C=C(C)C)C2(C)C)CC1=O (stereo not given) | inactive | – |
| COc1ccc(C(=CC(=O)N2CCOCC2)c2ccc(Cl)cc2)cc1OC | – | 32.2 µM (active) |
| COP(=O)(OC)C(O)C(Cl)(Cl)Cl (stereo not given) | inactive | – |
| CCOP(=O)(SC(C)CC)N1CCSC1=O (stereo not given) | inactive | – |
| COc1cc(OC)nc(Sc2cccc(Cl)c2C(=O)O)n1 | inactive | – |
| CCCOc1nn(C(=O)NS(=O)(=O)c2ccccc2C(=O)OC)c(=O)n1C | inactive | – |
| CC(=NC#N)N(C)Cc1ccc(Cl)nc1 | inactive | – |
| Cc1cc(C2CC2)nc(Nc2ccccc2)n1 | inactive | – |
| CSc1nc(NC(C)C)nc(NC(C)C)n1 | inactive | – |
| N#CSCSC#N | inactive | – |
| CCCCOC(=O)[C@@H](C)Oc1ccc(Oc2ccc(C#N)cc2F)cc1 | inactive | – |
| CNC(=O)ON=C(SC)C(=O)N(C)C | inactive | – |
| COc1cccc(C(=O)NN(C(=O)c2cc(C)cc(C)c2)C(C)(C)C)c1C | inactive | – |
| O=[N+]([O-])c1cc(C(F)(F)F)c(Cl)c([N+](=O)[O-])c1Nc1ncc(C(F)(F)F)cc1Cl | inactive | – |
| CCC(=NOC/C=C/Cl)C1=C(O)CC(C2CCOCC2)CC1=O (stereo not given) | inactive | – |
| CCOP(=S)(OCC)Oc1ccc2c(C)c(Cl)c(=O)oc2c1 | inactive | – |
| CCCCOC(=O)c1ccccc1C(=O)O | inactive | – |
| CN(C)NC(=O)CCC(=O)O | inactive | – |
| FC(F)C(F)(F)OCC(Cn1cncn1)c1ccc(Cl)cc1Cl (stereo not given) | inactive | – |
| CCOP(=S)(Oc1cnc(C(C)(C)C)nc1)OC(C)C (stereo not given) | – | 20 µM (active) |

| Compound | outcome | AC50 |
| --- | --- | --- |
| CCOP(=S)(OCC)OC(Cl)C(Cl)(Cl)Cl (stereo not given) | inactive | – |
| CON=C(C(=O)OC)c1ccccc1CON=C(C)c1cccc(C(F)(F)F)c1 | inactive | – |
| CSC1=N[C@@](C)(c2ccccc2)C(=O)N1Nc1ccccc1 | inactive | – |
| CC(C)N(C(=O)SCC(Cl)=C(Cl)Cl)C(C)C | inactive | – |
| CC(C1CC1)C(O)(Cn1cncn1)c1ccc(Cl)cc1 (stereo not given) | inactive | – |
| CCc1cccc(CC)c1N(COC)C(=O)CCl | – | 32.1 µM (active) |
| CNC(=O)ON=C(C)SC | inactive | – |
| CCOP(=S)(OCC)SCCSCC | inactive | – |
| CC1(C(=O)Nc2ccc(O)c(Cl)c2Cl)CCCCC1 | inactive | – |
| CCOP(=S)(OCC)Oc1cc(C)nc(C(C)C)n1 | inactive | – |
| CC(C)[C@H](C(=O)O[C@H](C#N)c1cccc(Oc2ccccc2)c1)c1ccc(Cl)cc1 | inactive | – |
| CC1=NNC(=O)N(/N=C/c2cccnc2)C1 | inactive | – |
| S=C1NCCN1 | inactive | – |
| C=C(C)[C@H]1Cc2c(ccc3c2O[C@@H]2COc4cc(OC)c(OC)cc4[C@@H]2C3=O)O1 | – | 0.66 µM (active) |
| CCC(CC)Nc1c([N+](=O)[O-])cc(C)c(C)c1[N+](=O)[O-] | inactive | – |
| CN1COCN(Cc2cnc(Cl)s2)C1=N[N+](=O)[O-] | inactive | – |
| COP(=O)(NC(C)=O)SC (stereo not given) | inactive | – |
| Nc1nc(N)nc(NC2CC2)n1 | inactive | – |
| COP(=O)(OC)SCn1c(=O)oc2cc(Cl)cnc21 | inactive | – |
| CCCOCC(=Nc1ccc(Cl)cc1C(F)(F)F)n1ccnc1 | – | 20 µM (active) |
